# Measured values published in publication PMC5540273 (PLoS ONE, 2017).
# Columns and labels:
# Conditions in all cases: concentration: 1 μM, replicates: in singlicate; n = 1
# MLK1 = tested on: T1, MLK1
# T1 construct: gene MAP3K9
# MLK2 = tested on: MLK2
# MLK3 = tested on: MLK3
# MRCKA = tested on: MRCKA
# MRCKB = tested on: T2, MRCKB
# T2 construct: gene CDC42BPB
# MST1R = tested on: MST1R
# MST1 = tested on: T3, MST1
# T3 construct: gene STK4
# MST2 = tested on: T4, MST2
# T4 construct: gene STK3
# MST3 = tested on: T5, MST3
# T5 construct: gene STK24
# MST4 = tested on: MST4
# MTOR = tested on: MTOR
# MUSK = tested on: MUSK
# MYLK2 = tested on: MYLK2
# MYLK4 = tested on: MYLK4
# MYLK = tested on: MYLK
# MYO3A = tested on: MYO3A
# MYO3B = tested on: MYO3B
# NDR1 = tested on: T6, NDR1
# T6 construct: gene STK38
# NDR2 = tested on: NDR2
# NEK10 = tested on: NEK10
# 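Note: KINOMEscan kinase panel screen.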
Structure (SMILES),%Inh (MLK1),%Inh (MLK2),%Inh (MLK3),%Inh (MRCKA),%Inh (MRCKB),%Inh (MST1R),%Inh (MST1),%Inh (MST2),%Inh (MST3),%Inh (MST4),%Inh (MTOR),%Inh (MUSK),%Inh (MYLK2),%Inh (MYLK4),%Inh (MYLK),%Inh (MYO3A),%Inh (MYO3B),%Inh (NDR1),%Inh (NDR2),%Inh (NEK10)
Cl.N#CCc1ccc(Nc2nccc(Nc3ccc(Oc4ccccc4)cc3)n2)cc1 [GW639905],0%,0%,0%,6%,0%,2%,20%,0%,0%,0%,24%,14%,1%,9%,0%,0%,3%,0%,0%,8%
Nc1cccc(-c2ccc3c(N)n[nH]c3c2)c1 [GSK2193613],10%,100%,19%,0%,0%,26%,6%,17%,21%,0%,13%,20%,92.3%,96.9%,40%,45%,0%,27%,13%,10%
CC(=O)Nc1cn2nc(Oc3cccc(NC(=O)c4cccc(C(F)(F)F)c4)c3)ccc2n1,2%,23%,6%,7%,0%,0%,27%,0%,1%,0%,11%,21%,0%,3%,44%,5%,9%,8%,0%,0%
COC(=O)Nc1nc2ccc(Oc3ccc(NC(=O)Nc4cc(C(F)(F)F)ccc4F)cc3)cc2[nH]1.Cl [GW654607],2%,21%,1%,15%,0%,61%,6%,0%,6%,8%,34%,99.6%,33%,0%,10%,0%,0%,29%,0%,21%
Nc1ncc(-c2ccc3nccc(-c4ccncc4)c3c2)cc1S(=O)(=O)N1CCCCC1 [GSK1693850],0%,0%,7%,12%,0%,35%,8%,25%,29%,0%,100%,0%,0%,10%,22%,22%,0%,30%,2%,54%
CN1CCN(Cc2ccc(NC(=O)Nc3ccc(N(C)c4ccnc(Nc5ccc(CS(C)(=O)=O)cc5)n4)cc3)cc2)CC1.Cl [GW827654],14%,24%,0%,15%,30%,92.7%,61%,99%,68%,83%,0%,98.8%,61%,18%,45%,99.1%,0%,0%,0%,28%
CN(C)CCOc1ccc(-c2cc(-c3ccc(Cl)c(O)c3)c(-c3ccncc3)[nH]2)cc1.Cl.Cl [SB-684387],0%,0%,0%,8%,5%,34%,0%,17%,0%,0%,19%,0%,28%,9%,18%,39%,13%,35%,42%,0%
CN(c1ccc(NC(=O)N2CCN(CCCN3CCOCC3)CC2)cc1)c1ccnc(Nc2ccc(CS(C)(=O)=O)cc2)n1.Cl [GW830899],13%,29%,1%,19%,15%,0%,0%,0%,0%,0%,0%,12%,9%,1%,0%,0%,0%,3%,0%,0%
O=C(O)C(F)(F)F.O=c1[nH]ccc2nc(N[C@@H]3CCNC3)nc(Nc3ccc4c(c3)S(=O)(=O)CC4)c12 [GSK2181306],79%,9%,61%,26%,54%,1%,95.9%,80%,96.6%,95.5%,1%,0%,78%,60%,98.1%,74%,4%,89%,89%,95.3%
Cc1cc(-c2c(-c3ccc(F)cc3)ncn2CCCN2CCOCC2)nc(N)n1 [SB-222517],5%,49%,0%,0%,20%,18%,13%,20%,5%,1%,0%,14%,1%,14%,17%,17%,30%,43%,14%,16%
CCOc1nccc(-c2c(-c3ccc(F)cc3)ncn2C2CCNCC2)n1 [SB-249175],3%,14%,15%,0%,26%,0%,0%,0%,13%,11%,0%,0%,0%,19%,31%,90%,0%,6%,12%,27%
Cc1ccc(-c2ccc3occ(-c4ccc(S(C)=O)cc4)c3c2)nn1 (stereo not shown),0%,10%,0%,0%,0%,0%,0%,0%,0%,0%,17%,3%,11%,0%,0%,0%,1%,2%,15%,25%
Cc1ccc(Nc2ccnc(Nc3ccc(C)c(F)c3)n2)cc1O.Cl [GW582868],60%,0%,45%,0%,0%,18%,0%,9%,0%,0%,15%,12%,0%,29%,9%,2%,0%,0%,0%,0%
CC(C)NCC(Cc1ccccc1)NC(=O)c1cc(Br)c(-c2ccnc3[nH]ccc23)s1.Cl.Cl (stereo not shown) [GSK1383281],4%,0%,0%,25%,89%,43%,0%,0%,0%,26%,6%,0%,1%,79%,56%,19%,0%,90.3%,65%,2%
CCn1c(-c2nonc2N)nc2c(-c3ccccc3)ncc(OCCCN)c21.O=C(O)C(F)(F)F.O=C(O)C(F)(F)F [GSK260205],0%,0%,0%,99.9%,99.3%,45%,52%,0%,38%,71%,20%,0%,0%,0%,33%,27%,0%,23%,0%,9%
Cc1cccc(Nc2nc(N[C@H]3CCCC[C@H]3N)ncc2C(N)=O)c1.Cl [GSK986310],85%,40%,76%,13%,0%,44%,34%,0%,52%,34%,0%,27%,7%,93.8%,29%,8%,0%,27%,0%,71%
CN(C)CCNS(=O)(=O)c1ccc(-c2ccnc3[nH]ccc23)cc1 [GSK977620],3%,24%,0%,4%,46%,27%,17%,9%,0%,0%,17%,23%,35%,99.5%,28%,0%,0%,29%,15%,17%
Cl.O=C(Nc1ccc(Oc2ccc3[nH]c(NC(=O)c4ccco4)nc3c2)cc1)Nc1cc(C(F)(F)F)ccc1F [GW683134],28%,28%,49%,15%,0%,41%,17%,0%,8%,0%,5%,98.6%,75%,3%,0%,0%,9%,0%,0%,0%
O=C(Nc1c(F)cccc1F)c1cc(C(=O)c2ccccc2F)c[nH]1 [GSK1326180],3%,21%,0%,0%,0%,0%,2%,0%,0%,0%,18%,0%,4%,6%,0%,0%,0%,0%,2%,9%
Cn1cc(-c2cnc(N)c3c(-c4ccc5c(c4)CCN5C(=O)Cc4ccccc4)csc23)cn1 [GSK2593074],14%,25%,14%,10%,10%,12%,97.8%,100%,7%,33%,0%,24%,55%,0%,4%,0%,45%,10%,2%,22%
